Binding signal data for 39 sequences are collected here from article PMC10812921, “Transcriptional Coactivator BOB1 (OBF1, OCA-B) Modulates the Specificity of DNA Recognition by the POU-Domain Factors OCT1 and OCT2 in a Monomeric Configuration”.

Chain of POU1 (OCT1 POU domain) (P14859 260-458): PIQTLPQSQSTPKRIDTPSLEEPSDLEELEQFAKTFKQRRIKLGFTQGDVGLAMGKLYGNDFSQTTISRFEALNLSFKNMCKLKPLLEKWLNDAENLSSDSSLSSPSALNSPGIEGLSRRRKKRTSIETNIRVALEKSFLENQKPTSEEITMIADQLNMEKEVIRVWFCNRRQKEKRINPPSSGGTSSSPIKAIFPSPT

For the first assay, the target named is POU1 (OCT1 POU domain) (human, UniProt P14859 260-458). Put plainly: EMSA-SELEX-seq; no BOB1; 20 mM Tris-HCl pH 7.6, 140 mM NaCl, 10% glycerol, 0.5 mM EDTA, 0.05% Triton X-100, 0.1 mg/mL BSA, 0.1 mg/mL poly(dI-dC), 5 mM DTT, room temperature, 20 min; high values mean tight binding. As to conditions: protein: recombinant; dsDNA, one strand shown. In short, it runs like this:
(§1)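 A double-stranded random 35-nt library (300 ng, PCR-amplified) was incubated with 30 ng tagged POU-domain protein, with or without 28 ng coactivator protein, in 20 μL Tris–HCl pH 7.6 binding buffer for 20 min at RT. The proteins had been expressed in E. coli BL21, purified under denaturing conditions and renatured. Complex bands from native 6% PAGE were eluted and PCR-amplified over four rounds, then sequenced on Illumina. For binding preference, the percentage of sequenced 8-mers matching a motif pattern was calculated.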
Regarding ACACCAAT, the binding signal was 0.0187 % of ANNNNAAN 8-mers.
On the same count and under the same terms, for ACGATAAG the value was 0.0275 % of ANNNNAAN 8-mers; for ATACTAAC, 0.0347 % of ANNNNAAN 8-mers; for AAGGTAAA, 0.108 % of ANNNNAAN 8-mers.
As for ATTCAAAA, the binding signal is 0.365 % of ANNNNAAN 8-mers.
On to ACTTGAAA, for which the binding signal is 0.0317 % of ANNNNAAN 8-mers.
ACACAAAG: the binding signal is 0.0309 % of ANNNNAAN 8-mers.
As for AATGGAAT, the binding signal was 0.138 % of ANNNNAAN 8-mers.
On the same count and under the same terms, next, AACGAAAG: 0.0313 % of ANNNNAAN 8-mers; ACAAGAAA: 0.0366 % of ANNNNAAN 8-mers.
On the same count and under the same terms, next, ATTTGAAC: 0.0496 % of ANNNNAAN 8-mers.
The same measure, in the same setting: for ATGATAAA the value was 0.104 % of ANNNNAAN 8-mers; for ACGGAAAA, 0.0515 % of ANNNNAAN 8-mers.
As to AGTCGAAA, the binding signal was 0.0431 % of ANNNNAAN 8-mers.
The same measure, in the same setting: next, AATTTAAG: 0.15 % of ANNNNAAN 8-mers; AGCAAAAC: 0.0481 % of ANNNNAAN 8-mers; ACCAGAAC: 0.013 % of ANNNNAAN 8-mers.
The same measure, in the same setting: for AGGATAAA the value was 0.0549 % of ANNNNAAN 8-mers; for AACGGAAC, 0.0187 % of ANNNNAAN 8-mers.
The same measure, in the same setting: for ATAAAAAG the value was 0.0915 % of ANNNNAAN 8-mers; for ATTAGAAG, 0.0786 % of ANNNNAAN 8-mers; for AACTTAAG, 0.0351 % of ANNNNAAN 8-mers.
AAAGCAAC: the binding signal was 0.0256 % of ANNNNAAN 8-mers.
Still for that read-out and setting: for AATGTAAA the value was 0.614 % of ANNNNAAN 8-mers.
Regarding ATGGGAAT, the binding signal was 0.117 % of ANNNNAAN 8-mers.
Take AAGTGAAT: the binding signal was 0.105 % of ANNNNAAN 8-mers.
On to ACATTAAA, for which the binding signal was 0.104 % of ANNNNAAN 8-mers.
The same measure, in the same setting: for ACGTAAAT the value was 0.217 % of ANNNNAAN 8-mers; for ATTATAAC, 0.0713 % of ANNNNAAN 8-mers; for ATCTCAAT, 0.0561 % of ANNNNAAN 8-mers.
Still for that read-out and setting: next, ATTCAAAT: 1.58 % of ANNNNAAN 8-mers; AGCCGAAG: 0.0168 % of ANNNNAAN 8-mers.
On to ATCTTAAC, for which the binding signal was 0.0351 % of ANNNNAAN 8-mers.
ATTAAAAG: the binding signal was 0.149 % of ANNNNAAN 8-mers.
In the case of AACGTAAC, the binding signal is 0.0179 % of ANNNNAAN 8-mers.
Turning to AAGAAAAT, the binding signal is 0.158 % of ANNNNAAN 8-mers.
As to ATACCAAT, the binding signal was 0.0465 % of ANNNNAAN 8-mers.
As for ACTTTAAA, the binding signal is 0.0713 % of ANNNNAAN 8-mers.
Consider AAGCGAAA, for which the binding signal is 0.0358 % of ANNNNAAN 8-mers.

Another assay has as its target T1, POU2 (OCT2 POU domain) (human, UniProt P09086 175-386).
T1 sequence: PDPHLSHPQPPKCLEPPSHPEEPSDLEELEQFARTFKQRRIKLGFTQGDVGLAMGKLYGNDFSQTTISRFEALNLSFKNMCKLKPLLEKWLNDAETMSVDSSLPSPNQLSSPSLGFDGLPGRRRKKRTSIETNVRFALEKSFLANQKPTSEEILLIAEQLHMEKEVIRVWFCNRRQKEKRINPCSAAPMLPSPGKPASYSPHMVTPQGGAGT
Described as above. The settings on record: protein: recombinant; dsDNA, one strand shown. Put shortly: as §1
In the case of ACACCAAT, the binding signal was 0.0173 % of ANNNNAAN 8-mers.
As for ACGATAAG, the binding signal was 0.0311 % of ANNNNAAN 8-mers.
As to ATACTAAC, the binding signal is 0.0293 % of ANNNNAAN 8-mers.
Same read-out and setting: next, AAGGTAAA: 0.109 % of ANNNNAAN 8-mers.
For the sequence ATTCAAAA, the binding signal is 0.277 % of ANNNNAAN 8-mers.
The same measure, in the same setting: for ACTTGAAA the value was 0.042 % of ANNNNAAN 8-mers; for ACACAAAG, 0.0196 % of ANNNNAAN 8-mers; for AATGGAAT, 0.212 % of ANNNNAAN 8-mers.
Same read-out and setting: for AACGAAAG the value was 0.0328 % of ANNNNAAN 8-mers.
As for ACAAGAAA, the binding signal was 0.0437 % of ANNNNAAN 8-mers.
On the same count and under the same terms, for ATTTGAAC the value was 0.0558 % of ANNNNAAN 8-mers; for ATGATAAA, 0.131 % of ANNNNAAN 8-mers; for ACGGAAAA, 0.0478 % of ANNNNAAN 8-mers.
On the same count and under the same terms, next, AGTCGAAA: 0.0414 % of ANNNNAAN 8-mers; AATTTAAG: 0.142 % of ANNNNAAN 8-mers.
In the case of AGCAAAAC, the binding signal was 0.0449 % of ANNNNAAN 8-mers.
As for ACCAGAAC, the binding signal was 0.0127 % of ANNNNAAN 8-mers.
On the same count and under the same terms, for AGGATAAA the value was 0.0834 % of ANNNNAAN 8-mers; for AACGGAAC, 0.0201 % of ANNNNAAN 8-mers.
Take ATAAAAAG: the binding signal is 0.114 % of ANNNNAAN 8-mers.
For the sequence ATTAGAAG, the binding signal is 0.101 % of ANNNNAAN 8-mers.
In the case of AACTTAAG, the binding signal was 0.042 % of ANNNNAAN 8-mers.
For the sequence AAAGCAAC, the binding signal is 0.0259 % of ANNNNAAN 8-mers.
Take AATGTAAA: the binding signal is 0.509 % of ANNNNAAN 8-mers.
The same measure, in the same setting: next, ATGGGAAT: 0.128 % of ANNNNAAN 8-mers.
On the same count and under the same terms, next, AAGTGAAT: 0.123 % of ANNNNAAN 8-mers; ACATTAAA: 0.125 % of ANNNNAAN 8-mers.
On to ACGTAAAT, for which the binding signal is 0.172 % of ANNNNAAN 8-mers.
On to ATTATAAC, for which the binding signal is 0.113 % of ANNNNAAN 8-mers.
The same measure, in the same setting: next, ATCTCAAT: 0.0846 % of ANNNNAAN 8-mers.
The same measure, in the same setting: for ATTCAAAT the value was 1.29 % of ANNNNAAN 8-mers; for AGCCGAAG, 0.0201 % of ANNNNAAN 8-mers; for ATCTTAAC, 0.0449 % of ANNNNAAN 8-mers.
As to ATTAAAAG, the binding signal was 0.171 % of ANNNNAAN 8-mers.
Turning to AACGTAAC, the binding signal is 0.0236 % of ANNNNAAN 8-mers.
Still for that read-out and setting: next, AAGAAAAT: 0.125 % of ANNNNAAN 8-mers; ATACCAAT: 0.0518 % of ANNNNAAN 8-mers.
On to ACTTTAAA, for which the binding signal is 0.0817 % of ANNNNAAN 8-mers.
As for AAGCGAAA, the binding signal is 0.0391 % of ANNNNAAN 8-mers.
